About 83,000 compounds went through this panel and 20% of them were active in at least one assay; those are over-represented in the sample as a whole.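 The test compound was applied at a single concentration to cells in 96-well plates for 48 hours, and percent growth was recorded.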 The source made the active and inactive calls. How the source made its calls: active means growth percent below 10; inactive means the rest.

The test deals with MDA-MB-468 breast. The test is described as follows: NCI-60 one-dose screen, 48 h (100 = growth as untreated, 0 = no growth, -100 = all killed). The settings on record: 10 µM unless noted.
Regarding `C/C=C/C1OC23CCCCC2C(C#N)(C(=N)O3)C1(C#N)C#N` (stereo not given), the growth was 77.7% (inactive). The value for `CCN(CC)CCCC(C)Nc1cc(O)cc2cccnc12` (stereo not given) was 73.9% (inactive); that for `O=C(NCc1ccc2c(c1)OCO2)NCC1CCCC(CNC(=O)NCc2ccc3c(c2)OCO3)C1` (stereo not given) was 104% (inactive); that for `O=C1C=C(Nc2ccccc2)c2ncccc2C1=O` was -61.3% (active). Under `Cn1c2nc3ccccc3c-2cc2ccccc21` stands 41.3% (inactive). The value for `NC(N)=N/N=C(/c1ccccc1)c1ccc(Cl)cc1` was 39.6% (inactive); that for `Cc1ccc(C(=O)NCCCNc2nccc(-n3ccc4cccnc43)n2)cc1` was 95.6% (inactive); that for `O=C1NC(=O)C(c2ccc(Cl)cc2Cl)N1` (stereo not given) was 106% (inactive). Turning to `CC1=NC(c2ccc(Cl)cc2)C2=C(N1)/C(=C/c1ccc(Cl)cc1)CCC2` (stereo not given), the growth is 75.8% (inactive).

For `CC1OC(n2c3ccccc3c3c4c(c5c6ccccc6[nH]c5c32)C(=O)N(CCN[C@H]2CCC[C@@H]2N)C4=O)CC(O)C1O` (stereo not given in full), the growth was -20% (active). The value for `COc1ccc2c(O)c(/C=C3\N=Nc4ncccc43)oc2c1C[C@H]1CCNC[C@H]1F` was -39% (active). For `Cc1cc(N/N=C/c2ccccn2)nc2ccccc12`, the growth was -13.3% (active). Under `Cc1cc(C(C)(C)c2cc(C)c(O)c(CN(C)C)c2)cc(CN(C)C)c1O` stands 67.7% (inactive); under `CN1CCC(CNc2cc(C3(C(=O)Nc4cc(C(=O)Nc5ccc(Cl)c(C(F)(F)F)c5)ccc4F)CC3)ncn2)CC1`, -7.58% (active). Under `O=C1c2ccccc2-c2nnc(-c3ccc(Br)cc3)cc21` stands 20.3% (inactive); under `Nc1c2c(nc3ccc(Br)cc13)CC(c1ccccc1)CC2=O` (stereo not given), -4.68% (active); under `Nc1ncnc2[nH]c(=O)[nH]c12`, 97.8% (inactive).

On to `CCOC(=N)c1ccc(C(=N)OCC)cc1`, for which the growth was 106% (inactive). Under `C=C(c1ccc(N(C)C)cc1)c1ccc(N(C)C)cc1` stands -30.9% (active). Under `CCC(=O)Oc1cc(Cl)c(Cl)cc1Cl` stands 113% (inactive). On to `CC1OC(O[C@@H]2[C@H](O)C(CO)OC(O[C@H]3COC(O[C@H]4CC[C@]5(C)[C@H]6CC[C@]78OC[C@@]9(CCC(C)(C)C[C@H]97)[C@H](O)C[C@@]8(C)[C@]6(C)CC[C@H]5C4(C)C)[C@@H](OC4OC(CO)[C@@H](O)[C@@H](O)[C@@H]4O)[C@@H]3O)[C@H]2OC2OC[C@@H](O)[C@@H](O)[C@@H]2O)[C@@H](O)[C@@H](O)[C@H]1O` (stereo not given in full), for which the growth is -39.3% (active). Turning to `CC1(O)CC(c2nc(-c3ccc4ccc(-c5ccccc5)nc4c3)c3c(N)nccn23)C1` (stereo not given), the growth was 25% (inactive). The value for `C[C@H]1[C@H](C)CC[C@]2(C(=O)Nc3ccc4ncccc4c3)CC[C@]3(C)C(=CC[C@@H]4[C@@]5(C)CCCNC(C)(C)[C@@H]5CC[C@]43C)[C@H]12` was -55.7% (active); that for `Cn1cc(CC2CC(=O)N(c3ccccc3)C2=O)sc1=NC(=O)c1ccccc1` (stereo not given) was 99.8% (inactive); that for `O=C(Nc1ccc(-n2cc(-c3ccncc3)c(-c3ccc(Cl)c(O)c3)n2)cc1)c1ccc(Cl)c(Cl)c1` was 54.2% (inactive). The value for `CN(Cc1cnc2nc(N)nc(N)c2n1)c1ccc(C(=O)N[C@@H](CCc2nn[nH]n2)c2nn[nH]n2)cc1` was 52.8% (inactive). For `Cc1cccc(C)c1NC(=O)CSC(=S)N1CCCCC1`, the growth is 110% (inactive).

Consider `C#CCSc1nnnn1-c1ccc(Br)c(C)c1`, for which the growth was 67.2% (inactive). Under `[2H]C([2H])([2H])Oc1c(F)cccc1/C=C/C(=O)/C=C(O)/C=C/c1cccc(F)c1OC([2H])([2H])[2H]` stands 98.3% (inactive); under `CS(=O)(=O)c1ccc(-c2cnc3ccc(-c4cccc(S(C)(=O)=O)c4)nn23)cc1`, 6.54% (active); under `CC(NC(N)=S)c1ccccc1` (stereo not given), -11.5% (active).

For `CC/C=C\C[C@H](O)C/C=C1/C(=O)C=C[C@@H]1C/C=C\CCCC(=O)OC`, the growth is 3% (active).

As for `COCc1nc(NS(=O)(=O)c2ccc(N)cc2)nc(C)c1Br`, the growth is 99.1% (inactive). Under `CC(C)(C)c1nn(-c2ccccc2)c2c1C(=O)CSC(c1ccc3c(c1)OCO3)N2` (stereo not given) stands 120% (inactive); under `COc1ccc(C2c3ccccc3NC(=O)N2C2CCN(C)CC2)c(OC)c1` (stereo not given), 88.3% (inactive); under `CCCCOc1nc2ccc(C)cc2cc1/C=C/C(=O)/C=C/c1ccc2c(c1)OCO2`, 95.9% (inactive). For the molecule `COc1cc2ncnc(Nc3ccc(S(=O)(=O)Nc4nccs4)cc3)c2cc1OCCCN1CCOCC1`, the growth was 107% (inactive). The value for `CC(C)N=C(N/C(N)=N/c1nc2ccccc2s1)NC(C)C` was 66.4% (inactive); that for `CC(O)c1cc[cH-]c1.[Fe+2].c1cc[cH-]c1` (stereo not given) was 94.5% (inactive); that for `Cn1c(=O)c2c(ncn2CCC(=O)Nc2ccc(F)cc2)n(C)c1=O` was 106% (inactive).
